Reference: PubChem BioAssay AID1722 (National Center for Advancing Translational Sciences (NCATS), 2009)
The whole screen tested about 290,000 compounds, of which fewer than 10 were called active. The call rests on the fitted dose curve. The list is a sample of the results.

Each compound was assayed against Pyruvate kinase (Leishmania mexicana) (UniProt Q27686) (assay: qHTS Assay for Activators of Leishmania Mexicana Pyruvate Kinase (LmPK)). Conditions: purified LmPK, Kinase-Glo ATP luminescence, 1 h; series mostly up to 57.5 µM; activity change, negative = inhibition: at the top concentration.
Pyruvate kinase (Leishmania mexicana), sequence (Q27686 whole entry, looked up): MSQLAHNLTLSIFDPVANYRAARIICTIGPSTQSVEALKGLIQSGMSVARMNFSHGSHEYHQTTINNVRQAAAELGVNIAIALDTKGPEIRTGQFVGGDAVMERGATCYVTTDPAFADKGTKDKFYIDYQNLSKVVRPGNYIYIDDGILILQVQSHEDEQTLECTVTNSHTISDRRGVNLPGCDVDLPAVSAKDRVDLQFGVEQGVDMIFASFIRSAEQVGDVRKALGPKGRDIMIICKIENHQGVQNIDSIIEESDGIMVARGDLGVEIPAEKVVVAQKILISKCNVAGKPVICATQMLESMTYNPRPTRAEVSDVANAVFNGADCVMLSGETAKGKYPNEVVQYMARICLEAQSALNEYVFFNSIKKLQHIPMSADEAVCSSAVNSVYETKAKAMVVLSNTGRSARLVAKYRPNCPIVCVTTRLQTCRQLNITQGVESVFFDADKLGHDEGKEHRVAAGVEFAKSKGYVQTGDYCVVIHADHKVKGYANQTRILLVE
Text: NIH Chemical Genomics Center [NCGC] Malcolm Walkinshaw, Hugh Morgan, Linda Gilmore University of Edinburgh, UK MLPCN Grant: 1 R03 MH085697-01 NCGC Assay Overview: Pyruvate kinase (L. Mexicana) (LmPK) enzyme was supplied as a highly purified (>95% pure) sulphate-free preparation from University of Edinburgh, UK and assayed for its ability to generate ATP from ADP using phosphoenolpyruvate (PEP) as a substrate. ATP generation was detected in a coupled reaction by luciferase-mediated luminescence, an ATP-dependent process. Pyruvate kinase substrates, PEP and ADP, were present in the assay at Km and approximately 10-fold below Km respectively. The enzyme was assayed at an intermediate level of activity to screen for both inhibitors and activators.
NCGC Assay Protocol Summary: Three uL of enzyme mix (kept on ice) in assay buffer (50 mM Imidazole pH7.2, 50 mM KCl, 7 mM MgCl2, 0.01% Tween 20, 0.05% BSA) containing PEP (0.5 mM final concentration) and LmPK (0.1 nM final concentration) was dispensed into white solid bottom 1,536 well microtiter plates. 23 nL of compound were delivered by a pin tool and 1 uL of ADP mix in assay buffer (r.t; 0.1 mM final ADP concentration) was added. Plates were incubated at room temperature for 1 hour. Two uL of detection mix (Kinase-Glo, Promega; at 4 degree Celsius protected from light) was added and luminescence read by a ViewLux (Perkin Elmer) at 1 second exposure/plate. Data were normalized to the uninhibited and AC100 inhibition (no enzyme). To monitor activation, the first column contained a five-fold concentration of LmPK (0.5 nM).

SMILES	activity change, negative = inhibition
COc1ccc(C(=O)NC(=S)N2CCCCC2c2cccnc2)cc1OC (stereo unspecified)	-68.1% (inactive)
CN(C)N=Nc1ccc2nc[nH]c2c1	-49.1% (inactive)
CC(=O)Nc1ccc(/C=C/C(=O)c2ccccc2)cc1	-55.2% (inactive)
COc1ccccc1OCc1nc2ccccc2s1	-84.8% (inactive)
Oc1ccccc1/C=N/n1c(-c2cccs2)n[nH]c1=S	-30.4% (inactive)
O=C(Oc1ccc(-c2nc(-c3ccccn3)no2)cc1)c1ccccc1	-37.7% (inactive)
O=c1[nH]c2ccccc2n2c(-c3ccccc3)nnc12	-74.5% (inactive)
O=[N+]([O-])c1ccc2oc(-c3cccc(O)c3)nc2c1	-33.8% (inactive)
S=c1[nH]nc2c3c4c(sc3ncn12)CCCC4	-57.3% (inactive)
CCOC(=O)c1sc(NC(=O)c2ccncc2)nc1C	-37.2% (inactive)
Cn1c(-c2ccco2)nc2cc3ccccc3cc21	-80.5% (inactive)
O=c1[nH]c(CCl)nc2cc(-c3ccc(Cl)cc3)sc12	-30.2% (inactive)
O=C(Nc1ccc(C(=O)O)c(O)c1)c1ccccc1	-55.6% (inactive)
CC(=O)N(C1=C(Cl)C(=O)c2ccccc2C1=O)c1ccc(C(=O)O)cc1	-97.8% (inactive)
O=c1c2c(nc3n1CCCCC3)sc1c(O)cccc12	-38.8% (inactive)
Cc1cc(NC(=O)Nc2ccccc2[N+](=O)[O-])no1	-30.1% (inactive)
COc1ccc(-c2cn3ccsc3n2)cc1	-44.3% (inactive)
CCC(=O)Nc1ccc(C(=O)Nc2cccc(OC)c2)cc1	-41% (inactive)
O=c1oc2ccccc2cc1-c1cn(-c2ccccc2)c(=S)[nH]1	-52.2% (inactive)
S=c1[nH]cc(-c2ccc(Cl)cc2)n1-c1ccccc1	-27% (inactive)
Cc1ccnc(NC(=O)c2ccoc2C)c1	-80.2% (inactive)

SMILES	activity change, negative = inhibition
CCCCSc1nnc2c(n1)OC=Nc1ccccc1-2	-36.3% (inactive)
O=C(Nc1nnc(C2CC2)s1)c1ccccn1	-63.9% (inactive)
COc1ccccc1N=Cc1c(O)c2ccccc2oc1=O	-40.9% (inactive)
Cc1nonc1C(=O)N/N=C/c1ccc(O)cc1	-87.7% (inactive)
CC(C)Oc1ccc(CCc2n[nH]c(=S)n2Cc2ccccc2)cc1	-41.2% (inactive)
CCc1n[nH]c(=S)n1/N=C/c1c[nH]c2ccc(Br)cc12	-58.2% (inactive)
COc1cc(OC)c(C(=O)Nc2ccc(N(C)C)cc2)cc1OC	-38.5% (inactive)
CC(C)c1ccc(Nc2ncccc2C#N)cc1	-45.8% (inactive)
O=C(Nc1cccc2ccccc12)c1onc2c1CCCC2	-58.3% (inactive)
CN(C)c1nc(=Nc2cccc(Cl)c2)ss1	-52.9% (inactive)
Oc1ccc(N=Nc2nccs2)c(O)c1	-62.3% (inactive)
CCc1nnc(NS(=O)(=O)c2ccc(N=Cc3c(C)[nH]n(-c4ccc(C)cc4)c3=O)cc2)s1	-44.9% (inactive)
Cc1ccc(NC(=O)c2sccc2C)cc1[N+](=O)[O-]	-43.8% (inactive)
Cc1cc(C(=O)COC(=O)C2CC2)c(C)n1-c1ccc(F)cc1	-45.2% (inactive)
CCCCCC(=O)NC(=S)NNC(=O)c1ccc([N+](=O)[O-])cc1	-63.3% (inactive)
COC(=O)c1ccc(NCC(=O)c2ccccc2)cc1	-53.5% (inactive)
N/C(=N\OC(=O)c1ccc([N+](=O)[O-])cc1)c1ccccn1	-64.5% (inactive)
CCOc1ccc(NC(=O)Nc2cc(C)ccc2OC)cc1	-31.1% (inactive)
COc1ccccc1C(=O)Nc1ccc(NC(=O)c2ccco2)c(C)c1	-73.8% (inactive)
O=c1oc2cc(O)ccc2cc1-c1ccc(F)cc1	-57% (inactive)
CC(OC(=O)c1ccc2ccccc2n1)C(=O)c1ccccc1 (stereo unspecified)	-32.6% (inactive)

SMILES	activity change, negative = inhibition
Nc1[nH][nH]c(=O)c1N=Nc1ccc2c(c1)OCO2	-30.8% (inactive)
Cc1ccc(OCc2n[nH]c(=S)n2-c2ccccc2)cc1	-49.9% (inactive)
O=C(/C=C/c1ccc(N2CCOCC2)cc1)c1ccccc1	-38.4% (inactive)
O=C1Nc2ccc(Br)cc2/C1=N/N=C/C1=C(N2CCOCC2)C(=C\c2ccccc2)/CC1	-66.7% (inactive)
COc1ccc(C(=O)C[n+]2ccc(N)c(C)c2C)cc1	-74.2% (inactive)
S=c1[nH]nc(COc2ccccc2)n1-c1ccccc1	-45.1% (inactive)
COc1ccc(C(CC(=O)c2ccccc2)S(=O)(=O)c2ccccc2)cc1 (stereo unspecified)	-33.8% (inactive)
S=c1[nH]nc(CSCc2ccc(Cl)cc2Cl)n1-c1ccccc1	-42.5% (inactive)
C(=N\Nc1ccc2ccccc2n1)/c1ccc2c(c1)OCO2	-46.9% (inactive)
Cc1ccc(-n2c(-c3ccc(Cl)cc3)n[nH]c2=S)cc1	-95.3% (inactive)
O=c1c(-c2ccccc2)coc2cc(O)ccc12	-57.5% (inactive)
CN(C)c1ccc(Nc2c3c4c(cccc4n(C)c2=O)C(=O)c2ccccc2-3)cc1	-37.4% (inactive)
COc1ccc(-c2cn(-c3ccc(OC)cc3)c(=S)[nH]2)cc1	-19.8% (inactive)
O=C(CSC(=S)N1CCOCC1)c1ccccc1	-54.1% (inactive)
CSc1ccc(/C=N/NC(=O)c2cccc(Cl)c2)cc1	-33.4% (inactive)
COc1ccc(-c2nc(-c3ccccc3)no2)c(OC)c1	-71.5% (inactive)
Cc1cccc(NC(=O)/C=C/c2ccc3c(c2)OCO3)n1	-36.4% (inactive)
O=C(Nc1ccc(Cl)cn1)c1ccc2c(c1)OCCO2	-65.4% (inactive)
Cc1c(Cl)cccc1NC(=O)Nc1ccc(C(=O)N2CCCC2)cc1	-31.5% (inactive)
Cc1cccc(/C(N)=N/OC(=O)c2ccccc2Cl)c1	-95.3% (inactive)
CN=C1C=C/C(=N/N=c2\ccn(O)cc2C)C=C1C	-51.9% (inactive)

SMILES	activity change, negative = inhibition
COc1cccc(/C=C/c2ccc3ccccc3n2)c1OC(C)=O	-74% (inactive)
Cc1n[nH]c(=O)nc1N/N=C/c1cccs1	-58.4% (inactive)
COc1ccc(-n2c(-c3ccc(OC)c(OC)c3)n[nH]c2=S)cc1	-68.7% (inactive)
c1csc(-c2nc(-c3ccncc3)no2)c1	-41.6% (inactive)
Cc1ccn2cc(-c3nonc3C)cc2c1	-33.1% (inactive)
COc1cc(SC)ccc1C(=O)Nc1nc(C)cs1	-60.5% (inactive)
O=c1c2ccccc2cnn1Cc1n[nH]c(=S)n1-c1ccccc1F	-48.1% (inactive)
O=C(/C=C/c1ccccc1)c1ccccc1O	-33.2% (inactive)
Cc1nc(-c2ccc(NC(=O)c3cccs3)cc2)cs1	-50.6% (inactive)
CCN(CC)c1ccc2oc(=O)c(C)nc2c1	-41% (inactive)
S=c1[nH]ccn1-c1ccc(Cl)cc1	-66.3% (inactive)
N=c1oc2ccccc2cc1C(=O)N/N=C/c1ccccc1	-66.9% (inactive)
COc1cccc(C(=O)Nc2ccc(N3CCCC3)cc2)c1	-80.7% (inactive)
COc1ccc(C(=O)Nc2ccccc2C(=O)N/N=C/c2ccccc2OC)cc1	-53% (inactive)
O=C(O)/C=C/C(=O)NNc1ccc([N+](=O)[O-])cc1	-47.7% (inactive)
Clc1ccc2nc(CSc3ccccc3)cn2c1	-41.7% (inactive)
C/C(=N\NC(=O)OC(C)(C)C)c1ccc[nH]1	-47.6% (inactive)
Cn1c(-c2sc3cc(C(F)(F)F)cnc3c2-c2ccccc2)n[nH]c1=S	-33.6% (inactive)
